# Shown are actives, neighbours in structure and some others; about 3.9% of the full set was active somewhere.
# Wnt act = Wnt/beta-catenin pathway activators, primary screen, cell-based, plate reader, single point; activation, % at 9.35 µM; Wnt/beta-catenin reporter cell assay, activator; AID 743398, 2014; hit rate 1.2% among 300,000; in the data active = activation above about 30%, passing the limit was not always enough; inconclusive = no clear call, values can overlap the other calls;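 note: 0% = neutral control wells and 100% = positive control wells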
# esBAF inh = Bmi1 luciferase reporter increase in mESCs, primary screen, esBAF inhibitor project, mouse ES cells, Bmi1 luciferase knock-in, single point. 24 h; 100% = twice the neutral-well signal. reporter increase, % at 12.5 µM. hit rate 2% among 350,000. AID 602393, 2012; in the data active = activation above about 40%; inconclusive = no clear call, values can overlap the other calls;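 note: 0% = median of the plate's neutral control wells and 100% = double that signal; a rise in the Bmi1 reporter signal indicates esBAF inhibition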
# HSF1 inh = HSF1 inhibitors in luciferase reporter cells, primary screen, cell-based, NIH3T3, luminescence; NIH3T3-HGL HSE-luciferase, MG132-induced, luminescence 8 h; hits give low values; activity change, negative = inhibition, % at 7.5 µM (by protocol); hit rate 0.77% among 300,000;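 active = more than half of replicate wells show activity change below -50%, luminescence cut by over half; inconclusive = some wells, but at most half, below -50%; inactive = no replicate well below -50%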;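 note: luciferase reports HSF-1 transcriptional activity via heat shock element; 0% = median of DMSO wells and -100% = zero luminescence signal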
# MITF act = activators of MITF-driven TRPM1 promoter reporter, primary screen, cell-based, SK-MEL-5, luciferase, single point; SK-MEL-5 TRPM1-promoter luciferase, 24 h; % of positive control, neutral wells = 0; activation, % at 12.5 µM; hit rate 0.75% among 300,000; AID 588334, 2011;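 active = mean activation of at least 80% with every replicate also reaching 80%; inconclusive = mean reaches 80% but some replicate falls short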;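 note: 0% = neutral control wells and 100% = parthenolide positive control wells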
# HSF1 activator = HSF-1 activators, primary screen, NIH3T3-HGL cells, MG132 stress, luminescence, single point; NIH3T3-HGL HSF-1 luciferase reporter, 8 h; 100% = twice DMSO control signal; activation, % at 9 µM; hit rate 1.7% among 300,000; AID 504408, 2011;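 active = mean replicate activation of at least 50% with a set share of replicates each reaching 50%; inconclusive = only one of those two conditions met; inactive = mean below 50% and too few replicates reaching it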;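 note: 0% = median of the neutral control wells and 100% = twice that signal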
# * hit, by the source's call; ? = inconclusive; . = not tested or not shown.
SMILES,Wnt act,esBAF inh,HSF1 inh,MITF act,HSF1 activator
NNC(=O)c1ccc(O)cc1O,-0.7,.,-87.9*,8.8,-90.8
Cc1ccc(N/C=C(/C#N)c2ccsc2)cc1C,.,62.1*,57.8,46.8,100.9*
Clc1ccc(Cn2nnc(-c3ccc(CN4CCOCC4)cc3)n2)cc1,-9.5,51.6*,12.6,.,2.6
COc1ccc(C2=CC(=O)CC(c3ccc(OC)cc3)C2)cc1 (centres undefined),1.6,12.2,-5.0,22.2,10.8
O=C(NCC[C@H]1CC[C@H](NC(=O)c2cccnc2)[C@H](CO)O1)Nc1ccc(F)cc1,.,4.2,.,.,.
C[C@H]1CN([C@@H](C)CO)C(=O)c2cc(NC(=O)C3CCCCC3)ccc2O[C@@H]1CN(C)CC1CCCCC1,.,4.0,.,.,.
Cc1cccc(Nc2ncc3c(n2)CC(C)CC3=O)c1 (centres undefined),.,50.6*,22.6,?,41.3
CCOC(=O)c1ccc(/[N+]([O-])=C/c2ccccc2)cc1,18.6,53.1*,.,57.5,.
Nc1[nH]n(-c2ccccc2)c(=O)c1N=Nc1ccc2c(c1)OCO2,58.2*,33.3,-2.8,77.1,0.4
O=C(Nc1ccc(OCC(=O)N2CCOCC2)cc1)Nc1cccc(Cl)c1,0.1,.,-0.2,1.0,7.6
C/C(=N\NC(=O)c1ccc2ccccc2c1)c1cccs1,41.5*,5.0,.,38.4,.
Cc1cc(C)c2c(n1)sc1c(=O)[nH]c(SCc3ccccc3)nc12,-4.3,1.6,-89.5*,-12.8,-91.4
CCn1c(=N)n(CC(=O)c2ccc(Br)s2)c2ccccc21,-10.9,59.3*,-1.8,34.0,-16.0
CO[C@H]1CN(C)C(=O)c2ccc(NS(=O)(=O)c3ccccc3C)cc2OC[C@@H](C)NC[C@@H]1C,.,-0.8,.,.,.
O=C(Nc1ccccc1F)c1ccn[nH]1,16.1,.,5.9,9.6,-0.2
O=C(Nc1cccc(F)c1)N[C@@H]1CC[C@H](CCNS(=O)(=O)c2cccc(Cl)c2)O[C@@H]1CO,.,5.7,.,.,.
C[C@@H]1CCCCO[C@@H](CN(C)C(=O)NC2CCCCC2)[C@H](C)CN([C@H](C)CO)C(=O)c2cc(NS(=O)(=O)c3ccccc3)ccc2O1,.,8.8,.,.,.
O=C(COc1ccccc1)Nc1cccc(-c2nc3cc4ccccc4cc3[nH]2)c1,.,6.5,14.7,105.5*,31.9
c1ccc2c(CSc3nnc(-c4ccncc4)o3)cccc2c1,-0.1,-27.7,35.4,7.9,59.3*
O=C(OCc1cc(=O)n2ccsc2n1)c1ccccc1O,-1.0,74.0*,.,?,.
COc1cccc(CNc2nc3cc(-c4ccc(C)cc4)sc3c(=O)n2C)c1OC,0.3,53.8*,.,.,.
COc1ccc(-c2cc(C(=O)NC3CCCC3)no2)cc1,18.5,7.1,19.8,67.0,39.4
O=C(Nc1ccc2c(c1)[C@@H]1C[C@@H](CC(=O)N3CCCCC3)O[C@@H](CO)[C@@H]1O2)Nc1ccccc1F,.,7.9,.,.,.
CNC[C@@H]1Oc2cc(-c3ccc(OC)cc3)ccc2S(=O)(=O)N([C@H](C)CO)C[C@H]1C,.,-3.5,.,.,.
Cc1noc(C)c1NC(=O)N[C@@H]1C=C[C@H](CC(=O)N2CCN(C)CC2)O[C@@H]1CO,.,0.7,.,.,.
SMILES,Wnt act,esBAF inh,HSF1 inh,MITF act,HSF1 activator
Fc1ccc(-n2cc(-c3ccccc3)c3c(N4CCOCC4)ncnc32)cc1,-1.7,.,-51.9*,-9.1,-58.4
COc1ccc(OCc2cc(C(=O)NC3CCOC(C)(C)C3)no2)c2ccccc12 (centres undefined),23.4,14.2,48.9,7.8,93.1*
CC(C)(C)c1csc(NC(=O)C2COc3ccccc3O2)n1 (centres undefined),-0.4,55.1*,24.7,66.4,26.0
Cc1ccc(C(=O)Nc2ccc3c(c2)CCC3)o1,.,14.3,32.2,74.1,63.2*
OCc1cc(Br)ccc1OCc1nc2ccccc2s1,.,77.3*,32.8,75.2,71.2*
Cc1ccc(CN(C)C(=O)C2CCC(=O)N(CCc3ccccc3)C2)o1 (centres undefined),7.8,19.5,113.5,16.3,194.8*
Cn1c(=O)oc2cc(S(=O)(=O)N3CCCCC3)ccc21,8.4,-3.4,47.0,-4.0,113.2*
CCCC(=O)Nc1ccc2c(c1)OC[C@@H](C)N(C(=O)c1ccccc1F)C[C@H](C)[C@@H](OC)CN(C)C2=O,.,3.5,.,.,.
C[C@H]1CN([C@@H](C)CO)C(=O)c2cc(NC(=O)CCC(F)(F)F)ccc2O[C@H]1CN(C)CC1CC1,.,3.9,.,.,.
CCNC(=O)C[C@@H]1CC[C@H](NC(=O)C2CCOCC2)[C@H](CO)O1,.,-1.9,.,.,.
COc1ccc(S(=O)(=O)Nc2ccc3c(c2)[C@@H]2C[C@@H](CC(=O)O)O[C@H](CO)[C@@H]2O3)cc1,.,5.2,.,.,.
CCCN1[C@@H]2c3ccc(-c4cncnc4)c(=O)n3C[C@@H]2[C@@H](CO)[C@@H]1C(=O)OC,.,-2.8,.,.,.
CNC(=O)C[C@H]1CC[C@H]2[C@@H](COC[C@H](O)CN2C(=O)c2ccc3c(c2)OCO3)O1,.,1.3,.,.,.
Brc1ccc2c(c1)C(c1cccnc1)=NNC(c1cccs1)=N2,.,.,26.2,-3.8,64.0*
C[C@@H]1CCCCO[C@@H](CN(C)Cc2ccc3c(c2)OCO3)[C@@H](C)CN([C@@H](C)CO)C(=O)c2cc(NC(=O)Nc3cccc4ccccc34)ccc2O1,.,5.4,.,.,.
O=C(CN1C(=O)C2C3C=CC(C3)C2C1=O)Nc1ccc2c(c1)OCCO2 (centres undefined),.,41.2*,-17.8,52.8,-33.6
N/C(=N\OC(=O)c1ccc(Cl)cc1)c1cccnc1,.,68.0*,18.3,45.6,32.6
C[C@H](NC(=O)N(C)C[C@H]1OCc2ccccc2-c2ccccc2C(=O)N([C@@H](C)CO)C[C@@H]1C)c1ccccc1,.,0.0,.,.,.
Cc1ccc(S(=O)(=O)Nc2cccnc2)c(C)c1C,-1.1,-6.7,-82.9*,.,-86.7
Cc1ccc(NC(=O)Nc2ccc(Cl)c(Cl)c2)nc1,18.6,59.9*,27.7,.,53.5*
Cc1cc(C)n(-c2ccc(NC(=O)C3CCCCN3C(=O)c3ccoc3C)cc2)n1 (centres undefined),2.5,-1.5,-70.2*,-9.6,-76.9
Nc1nnc(CC(=O)N/N=C/c2ccc(-c3ccc(F)cc3)o2)s1,4.3,.,7.2,.,7.5
Cc1cc(C(=O)CSc2nc3ccccc3c(=O)[nH]2)c(C)n1CC1CCCO1 (centres undefined),-1.4,.,22.3,27.7,58.8*
O=C(C#Cc1ccccc1)Nc1ccc(F)cc1,8.2,49.3*,31.6,.,41.4
C[C@H]1CN([C@@H](C)CO)C(=O)c2cc(C#CCN(C)C)cnc2O[C@H]1CN(C)C(=O)Cc1cccnc1,.,4.4,.,.,.
COC(=O)c1ccc(-c2ccc(F)cc2)nc1C,28.0,37.8,46.7,105.4*,?
CCOC(=O)c1cnc(Nc2nc3ccccc3o2)nc1C,14.6,-72.8,-23.0,-58.7,-34.5
